# Measurements taken from the supplement of paper PMC12819154, “High-throughput peptide-centric local stability assay extends protein–ligand identification to membrane proteins, tissues and bacteria” (Nature Structural & Molecular Biology, 2025).
# Compound: CN[C@@H]1C[C@H]2O[C@@](C)([C@@H]1OC)n1c3ccccc3c3c4c(c5c6ccccc6n2c5c31)C(=O)NC4 [staurosporine]
# Test: log2 fold change of tryptic peptide abundance, ligand vs vehicle (limited proteolysis) (log2 ratio); higher = more trypsin-susceptible (destabilized)
# Conditions: ligand concentration: 20 uM; sample: mouse liver crude lysate; replicate design: treated separately
# Sequence of UniProt Q9EPJ9 (Q9EPJ9 whole entry): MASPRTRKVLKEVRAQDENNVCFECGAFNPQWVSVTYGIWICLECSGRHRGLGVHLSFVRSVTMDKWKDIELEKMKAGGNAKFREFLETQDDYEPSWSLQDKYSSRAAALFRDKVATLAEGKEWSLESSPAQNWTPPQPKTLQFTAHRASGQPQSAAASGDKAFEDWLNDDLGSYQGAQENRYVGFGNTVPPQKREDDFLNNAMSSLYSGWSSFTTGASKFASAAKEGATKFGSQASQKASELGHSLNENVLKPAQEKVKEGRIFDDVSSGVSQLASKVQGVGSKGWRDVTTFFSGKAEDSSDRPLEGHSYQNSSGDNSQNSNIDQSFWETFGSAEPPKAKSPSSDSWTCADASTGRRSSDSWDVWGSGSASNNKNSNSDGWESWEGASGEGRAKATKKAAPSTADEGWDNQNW
# Sequence of UniProt Q76M72 (Q76M72 whole entry): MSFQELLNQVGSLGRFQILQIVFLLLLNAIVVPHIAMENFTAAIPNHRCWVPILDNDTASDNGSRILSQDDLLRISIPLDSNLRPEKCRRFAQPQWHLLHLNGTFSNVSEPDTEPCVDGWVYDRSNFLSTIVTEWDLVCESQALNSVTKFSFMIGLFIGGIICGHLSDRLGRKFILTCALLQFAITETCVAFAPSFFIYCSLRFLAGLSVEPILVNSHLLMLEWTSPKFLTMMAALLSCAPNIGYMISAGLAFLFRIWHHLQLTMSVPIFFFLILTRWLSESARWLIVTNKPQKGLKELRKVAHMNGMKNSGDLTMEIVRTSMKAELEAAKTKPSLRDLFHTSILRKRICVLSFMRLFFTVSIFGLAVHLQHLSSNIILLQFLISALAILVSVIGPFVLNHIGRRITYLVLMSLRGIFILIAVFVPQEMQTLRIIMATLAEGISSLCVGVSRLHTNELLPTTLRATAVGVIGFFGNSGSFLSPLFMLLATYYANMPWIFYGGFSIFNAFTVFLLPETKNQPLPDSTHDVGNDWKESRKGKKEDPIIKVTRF
# Sequence of UniProt Q9CR62 (Q9CR62 whole entry): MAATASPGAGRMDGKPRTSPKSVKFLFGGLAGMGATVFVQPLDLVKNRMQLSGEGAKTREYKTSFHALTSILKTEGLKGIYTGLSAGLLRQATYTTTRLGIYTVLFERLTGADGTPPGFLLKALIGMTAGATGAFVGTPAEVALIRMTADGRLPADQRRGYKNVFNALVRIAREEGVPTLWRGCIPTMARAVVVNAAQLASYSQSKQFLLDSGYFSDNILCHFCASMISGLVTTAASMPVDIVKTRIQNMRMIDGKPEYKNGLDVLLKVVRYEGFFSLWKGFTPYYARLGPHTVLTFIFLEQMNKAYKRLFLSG
# Sequence of UniProt Q9CZW4 (Q9CZW4 whole entry): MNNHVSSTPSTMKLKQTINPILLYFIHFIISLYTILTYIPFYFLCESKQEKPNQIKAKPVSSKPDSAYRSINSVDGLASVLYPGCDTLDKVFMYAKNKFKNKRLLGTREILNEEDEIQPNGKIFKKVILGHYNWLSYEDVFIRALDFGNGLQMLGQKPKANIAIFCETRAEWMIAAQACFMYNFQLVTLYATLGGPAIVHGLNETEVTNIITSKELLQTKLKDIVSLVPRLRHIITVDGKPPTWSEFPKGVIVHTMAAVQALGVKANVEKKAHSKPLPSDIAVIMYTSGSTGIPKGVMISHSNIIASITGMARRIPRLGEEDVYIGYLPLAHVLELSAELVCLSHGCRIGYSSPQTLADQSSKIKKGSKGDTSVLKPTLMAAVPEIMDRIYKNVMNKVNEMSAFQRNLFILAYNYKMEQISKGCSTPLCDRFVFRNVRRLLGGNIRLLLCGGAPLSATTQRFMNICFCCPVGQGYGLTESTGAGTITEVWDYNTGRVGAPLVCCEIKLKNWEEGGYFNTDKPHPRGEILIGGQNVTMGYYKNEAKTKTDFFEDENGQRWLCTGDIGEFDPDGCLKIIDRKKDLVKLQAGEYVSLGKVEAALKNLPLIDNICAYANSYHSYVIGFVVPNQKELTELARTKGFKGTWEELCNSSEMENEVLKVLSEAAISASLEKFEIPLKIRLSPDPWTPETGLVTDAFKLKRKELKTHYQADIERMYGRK
# Sequence of UniProt Q60737 (Q60737 whole entry): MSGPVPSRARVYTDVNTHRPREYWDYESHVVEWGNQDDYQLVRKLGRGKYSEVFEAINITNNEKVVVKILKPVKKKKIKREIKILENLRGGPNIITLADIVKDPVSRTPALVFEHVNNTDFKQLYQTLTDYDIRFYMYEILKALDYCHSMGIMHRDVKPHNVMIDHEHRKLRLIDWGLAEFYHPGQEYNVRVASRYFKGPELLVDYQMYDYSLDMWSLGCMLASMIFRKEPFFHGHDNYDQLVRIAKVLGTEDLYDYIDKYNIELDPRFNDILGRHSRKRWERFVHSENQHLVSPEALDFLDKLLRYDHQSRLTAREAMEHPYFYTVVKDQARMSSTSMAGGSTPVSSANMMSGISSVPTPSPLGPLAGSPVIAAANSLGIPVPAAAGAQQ
# Sequence of UniProt O54781 (O54781 whole entry): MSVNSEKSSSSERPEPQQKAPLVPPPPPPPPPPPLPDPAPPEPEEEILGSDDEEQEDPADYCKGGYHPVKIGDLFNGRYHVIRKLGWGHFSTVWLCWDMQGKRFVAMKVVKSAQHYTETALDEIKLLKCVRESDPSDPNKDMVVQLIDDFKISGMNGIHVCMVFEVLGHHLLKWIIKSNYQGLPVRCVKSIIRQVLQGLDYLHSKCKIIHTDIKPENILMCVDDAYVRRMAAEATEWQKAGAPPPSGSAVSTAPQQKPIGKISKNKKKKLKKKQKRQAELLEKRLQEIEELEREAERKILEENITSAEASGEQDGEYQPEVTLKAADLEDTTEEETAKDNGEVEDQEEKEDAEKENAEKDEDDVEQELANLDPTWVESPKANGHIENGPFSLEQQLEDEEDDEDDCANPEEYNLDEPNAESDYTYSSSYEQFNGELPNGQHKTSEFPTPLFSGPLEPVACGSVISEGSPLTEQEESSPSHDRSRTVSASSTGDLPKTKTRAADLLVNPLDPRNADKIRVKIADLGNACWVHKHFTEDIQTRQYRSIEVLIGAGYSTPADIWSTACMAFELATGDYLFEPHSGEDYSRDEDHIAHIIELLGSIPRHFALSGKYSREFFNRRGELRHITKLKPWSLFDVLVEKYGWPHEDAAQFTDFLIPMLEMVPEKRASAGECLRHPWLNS
row,Target,log2 fold change
1,"UniProt Q76M72 (peptide sequence: WLIVTNKPQK, peptide start residue: 285)",-2.63
2,"UniProt Q9CZW4 (peptide sequence: ALDFGNGLQMLGQKPK, peptide start residue: 144)",0.538
3,"UniProt Q60737 (peptide sequence: VYTDVNTHRPR, peptide start residue: 11)",0.264
4,"UniProt Q9EPJ9 (peptide sequence: DVTTFFSGK, peptide start residue: 289)",0.513
5,"UniProt Q9CR62 (peptide sequence: NGLDVLLK, peptide start residue: 261)",0.377
6,"UniProt O54781 (peptide sequence: HFTEDIQTR, peptide start residue: 500)",-1.82
